Results on 105 compounds are retold here after PubChem BioAssay AID2314 (National Center for Advancing Translational Sciences (NCATS), 2010).

About 37,000 (12%) of roughly 300,000 compounds were called active. This excerpt belongs to a sample that is enriched for actives. Values without a mark were called inactive. No stated cut-off is given here; in the data, active means max response mostly above about 13% (no sharp cut-off); inactive means mostly below about 14%.

A short description of this experiment: Cycloheximide Counterscreen for Small Molecule Inhibitors of Shiga Toxin. Further: read at 38.3 µM for the half of the compounds with a filed dose; 0% is about no effect. Conditions: cell reporter, cycloheximide protein synthesis inhibition counterscreen; stronger effect = higher value. A general note: A counterscreen serves to expose hits that act by an unwanted route or on another target.
As to `O=C(NCCN1CCOCC1)c1ccc(/C=C2\Sc3ccccc3N(Cc3ccc(F)cc3)C2=O)cc1`, the max response is 11.1%.

Take `CN(C(=O)COc1nnc(-c2cccs2)c(-c2cccs2)n1)c1ccccc1`: the max response is 0.449%.

As for `O=C(CSc1ccsc1[N+](=O)[O-])N1CCCCC1`, the max response is 26.9%.

In the case of `c1csc(-c2cn3c(n2)SCC3)c1`, the max response is 22.4% (active).

Turning to `COc1ccc(C(=O)N/N=C2\CCS(=O)(=O)c3ccc(F)cc32)cc1OC`, the max response is -4.85%.

Consider `O=C(CCSc1ccccc1)N1CCN(c2ccccc2F)CC1`, for which the max response is 48.8% (active).

Consider `Cc1ccc(S(=O)(=O)NCCC(=O)Nc2cccc(S(N)(=O)=O)c2)cc1C`, for which the max response is -4.85%.

For `CCCC1OC23CCCCC2C(C#N)(C#N)C1(C#N)C(=N)O3` (stereo not given), the max response is -1.48%.

As for `Cc1onc(-c2ccccc2)c1C(=O)N1CCN(S(=O)(=O)c2ccccc2C(F)(F)F)CC1`, the max response was 10.2%.

For the compound `Cc1ccc(Sc2cc(C(=O)c3ccccc3C(=O)O)ccc2[N+](=O)[O-])cc1`, the max response is -4.78%.

Consider `C/C(=N\Nc1ncc(Cl)cc1Cl)c1cccs1`, for which the max response is 45.9% (active).

Take `CC(C)[C@@H](C(=O)O)N(Cc1cccc(CN([C@H](C(=O)O)C(C)C)S(C)(=O)=O)c1)S(C)(=O)=O`: the max response was -2.74%.

Take `O=Cc1ccc(OCc2cn3ccccc3n2)cc1`: the max response was 31.8% (active).

Turning to `Cc1ccc(-n2ncc3c2CC(C)(C)CC3NC(=O)CCc2cnn(C)c2)cc1` (stereo not given), the max response is -4.22%.

In the case of `COc1ccc2cc(C(=O)C3CCCN(C(=O)c4sc(C)nc4C)C3)ccc2c1` (stereo not given), the max response is 15.7%.

On to `COCCN1CCn2c(nc3cc(NS(C)(=O)=O)ccc32)C1`, for which the max response was -4.53%.

Take `c1csc(-c2nnc(COc3ccc4c(c3)OCO4)o2)c1`: the max response is 43% (active).

As to `Cc1ccc2c(=O)oc(N(C)C)nc2c1`, the max response is -3.11%.

Turning to `N#Cc1cccc(CSc2ncnc(N)n2)c1`, the max response was 5.59%.

For the compound `COc1ccc(CCNC(=O)CSc2nnc(CNC(=O)c3cccs3)o2)cc1OC`, the max response is -3.82%.

Turning to `COc1ccc2cc(C(=O)O)n(CC(=O)c3ccccc3)c2c1`, the max response is -1.7%.

Take `Cc1cccc(CSc2nnc(Cn3c(=O)sc4ccccc43)n2C)c1`: the max response is -3.59%.

With `COc1ccc([N+](=O)[O-])cc1NC(=O)CCc1ccccc1`, the max response was -3.85%.

For `Cc1ccc(NC(=S)N(CCCN2CCCC2)Cc2cccn2Cc2ccc(Cl)cc2)cc1`, the max response is -7.32%.

As for `CC(Oc1cccc(NC(=O)c2cccs2)c1)C(=O)c1ccccc1` (stereo not given), the max response was 19.5% (active).

Turning to `Cc1ccc(NC(=O)c2ccn(C(=O)Nc3ccccc3)n2)c(C)c1`, the max response was 43.3% (active).

Turning to `CC1CC2=C(CC1/C=N/NC(N)=S)C(C)(C)CCC2` (stereo not given), the max response was -1.08%.

For `COC(=O)c1cc(OCC(=O)NC2CCCc3ccccc32)cc(C(=O)OC)c1` (stereo not given), the max response was 1.41%.

`CCOC(=O)c1cc(=O)c2ccc(OCc3ccccc3)cc2o1`: the max response was -0.548%.

Take `Cc1ccccc1CC1(CO)CCCN(C(=O)c2cc(-c3ccccc3)no2)C1` (stereo not given): the max response is 13.4%.

As for `O=C(OCC(=O)N1CCCC1)c1ccco1`, the max response is 10.1%.

Regarding `COc1ccc(CNC(=O)CCN2C(=O)c3ccccc3C2=O)cc1`, the max response was -8.4%.

For the compound `O=C(N/C(=C\c1ccc([N+](=O)[O-])cc1)C(=O)N1CCOCC1)c1cccc(Br)c1`, the max response is 0.841%.

Turning to `COc1ccc(S(=O)(=O)NNC(=O)Nc2ccc(C)cc2)c(OC)c1`, the max response is 0.87%.

As for `Cc1ccc(/C=C2\SC(=S)N(CCC(=O)Nc3ccc(O)cc3)C2=O)cc1`, the max response was 0.318%.

As for `O=C(O)c1ccc2c(c1)C(=O)N(c1ccc(/C=C/C(=O)c3ccccc3)cc1)C2=O`, the max response was 46.6% (active).

As to `O=C(Nc1cccc(C(F)(F)F)c1)c1ccc(N2CCNCC2)c([N+](=O)[O-])c1`, the max response is 0.923%.

Take `O=C(NCCCc1ccccc1)C1CCC(=O)N(CCc2ccc(Cl)cc2)C1` (stereo not given): the max response is 12% (active).

On to `O=c1ccc2cc(S(=O)(=O)Nc3ccccc3F)ccc2o1`, for which the max response was -3.48%.

Turning to `O=C(OCCN=C1NS(=O)(=O)c2ccccc21)c1cccc([N+](=O)[O-])c1`, the max response is 0.837%.

On to `O=C(/C=C/c1ccc(Cl)cc1)Nc1ccc(S(=O)(=O)Nc2ncccn2)cc1`, for which the max response was 5.75%.

For the compound `COc1ccc(-c2nc3c(c(SCC(=O)Nc4ccc(C(=O)O)cc4)n2)Cc2ccccc2O3)cc1`, the max response is 12.1%.

With `Cc1cc(NC(=O)[C@H](C)NC(=O)c2ccco2)ccc1Br`, the max response was -2.49%.

As to `Cc1cccn2c(=O)c(C=O)c(Nc3ccc(S(N)(=O)=O)cc3)nc12`, the max response was -2.14%.

Consider `COc1cccc(/C=N/Nc2ccc(Cl)nn2)c1`, for which the max response was 25.6% (active).

As for `COc1ccc(S(=O)(=O)NCCOc2ccccc2)cc1F`, the max response was -4.53%.

As for `COc1ccc(-c2cc(=O)oc3cc(OC(C)C(=O)NCC4CCC(C(=O)O)CC4)ccc23)cc1` (stereo not given), the max response is -2.31%.

Take `Cc1cc(CNCc2c(C(=O)N(C)Cc3ccccc3)nc3ccccn23)nn1C`: the max response was 1.54%.

Turning to `O=C(Nc1sc2c(c1C(=O)O)CCC2)c1ccccc1F`, the max response was -2.19%.

As for `CC1(C)N=C(c2ccccn2)C(C)(C)N1O`, the max response is -7.15%.

For the compound `O=C1c2ccccc2C(=O)C1c1ccccc1`, the max response is 6.52% (active).

Take `CCOc1ccc(CN2CCN(Cc3c[nH]c4ccccc34)CC2)cc1`: the max response was -0.16%.

Take `COc1cc(/C=N/NC(=O)c2cccnc2)ccc1OC(=O)c1cccc(Br)c1`: the max response was -6.4%.

`COc1ccccc1CNC(=O)C1CCN(S(=O)(=O)c2ccc3c(c2)OCCO3)CC1`: the max response was -5.22%.

In the case of `O=C(NCCNc1ccccc1[N+](=O)[O-])c1ccccc1F`, the max response is 46.4% (active).

`CC(C)(C)C(=O)NC1CC2CCCC(C1)N2C(=O)Nc1ccccc1F` (stereo not given): the max response is -1.8%.

In the case of `O=C(c1cc2sccc2n1Cc1ccc(F)cc1)N1CCc2ccccc21`, the max response was 16.9% (active).

For `COCCNC(=O)/C(C#N)=C/c1cccc(OCc2ccccc2)c1`, the max response is 4.87%.

With `O=C(Nc1ccc(S(=O)(=O)N2CCCC2)cc1Cl)C1=COCCO1`, the max response was -1.75%.

In the case of `O=C(Nc1ccccc1)c1ccccc1NC(=O)C(F)(F)F`, the max response is 11.2%.

`S=C(NCCc1ccccc1)N1CCCCC1`: the max response is 60.3% (active).

Regarding `CC(=O)NC1=NN(C(C)=O)C(C)(c2ccc(Cl)s2)S1` (stereo not given), the max response was -1.1%.

`CN(C)N1C(N)=C(C#N)C(c2ccc(Br)cc2)C2=C1CCCC2=O` (stereo not given): the max response was 11.2%.

Take `O=C(c1cc(COc2cccc(C(F)(F)F)c2)on1)N1CCSCC1`: the max response is -0.615%.

For the compound `N=c1c2c(-c3ccccc3)c(-c3ccccc3)n(Cc3ccccc3)c2ncn1CCCO`, the max response is -6.29%.

Turning to `O=C(Nc1cccc([N+](=O)[O-])c1)N1CCc2ccccc2C1`, the max response was 51.1% (active).

For `O=C(c1ccc(N2CCOCC2)c([N+](=O)[O-])c1)N1CCN(S(=O)(=O)c2cccs2)CC1`, the max response was -2%.

As to `COc1ccccc1CN1CCCC(N2CCN(c3ccc(F)cc3)CC2)C1` (stereo not given), the max response was 0.35%.

Regarding `CCc1ccc(Oc2nc([N+](=O)[O-])nn2C)cc1`, the max response is -1.09%.

For the compound `COc1cccc(/C=N/NC(=O)c2cccc([N+](=O)[O-])c2)c1OS(=O)(=O)c1ccc(C)cc1`, the max response was 1.94%.

On to `COc1ccc(CN(C)Cc2nc3cc(OC)c(OC)cc3c(=O)[nH]2)c(OC)c1`, for which the max response is -2.17%.

Regarding `Nc1ccc(-c2nnc(-c3ccccc3)o2)cc1`, the max response is 51.7% (active).

For `COc1cccc(-c2cc3nc4c(c(N5CCC6(CC5)OCCO6)n3n2)CCCC4)c1`, the max response is 24.2% (active).

`O=C(NCc1cccs1)c1ccc(CS(=O)Cc2ccccc2Cl)o1` (stereo not given): the max response was -1.19%.

For `CCOC(=O)c1cn(CC(=O)Nc2ccc(C(C)C)cc2)nn1`, the max response is -2.13%.

Turning to `CN1C(=O)/C(=C/c2ccc(C(=O)NC3CCCC3)cc2)Oc2ccccc21`, the max response was 7.07%.

As for `COc1ccc(C)cc1-n1nnnc1SCc1nc2ccccc2c(=O)[nH]1`, the max response was 10.3%.

Regarding `CN(C(=O)CCNC(=O)Cn1ccc2ccccc2c1=O)c1ccc(Br)cc1`, the max response was -6.96%.

`COc1ccc(Cl)cc1NC(=O)c1cccc(N2C(=O)C3CC=CCC3C2=O)c1` (stereo not given): the max response was -2.41%.

In the case of `O=C(CCCO)N/N=C/c1cc(Br)ccc1O`, the max response is -2.8%.

As for `CCCOC(=O)c1cc2ccccc2oc1=O`, the max response is 11.4%.

For `CC(NCc1cccs1)C(=O)Nc1cc(Cl)cc(Cl)c1` (stereo not given), the max response is -2.66%.

`COc1ccc(OC)c(C(=O)c2ccc(C(=O)N3CCN(Cc4csc(C)n4)CC3)cc2)c1`: the max response was -2.77%.

On to `Cc1cc(Br)ccc1NC(=O)c1sc2ncn(CC(=O)N3CCN(c4ccccn4)CC3)c(=O)c2c1C`, for which the max response is -5.58%.

As for `CN(CC(=O)Nc1ccccc1[N+](=O)[O-])Cc1ccc(Br)cc1`, the max response is 7.65%.

`Cc1ccc2c(C)c(C(=O)N(C)CCC3CCCCO3)oc2c1C` (stereo not given): the max response was 17.8%.

`CCOc1ccccc1CN1CCN(C2CCC2)CC1CCO` (stereo not given): the max response is -0.61%.

Regarding `COc1ccc(C(=O)c2c(C)c(CCC#N)n3ccccc23)c(OC)c1`, the max response was -1.97%.

`CCOc1ccc2c(=O)c(-c3ccc4c(c3)OCCCO4)c(C)oc2c1`: the max response was 7.6%.

As for `COc1ccc(/C=C/C(=O)Nc2cccnc2)cc1OC`, the max response was 19.5% (active).

`CCCOc1cccc(C(=O)Nc2ccccc2C(=O)N2CCN(C)CC2)c1`: the max response was -0.829%.

For the compound `CCOc1ccc(-n2c(SCC(=O)Nc3cc(C(=O)O)ccc3Cl)nc3ccccc3c2=O)cc1`, the max response was -4.94%.

For the compound `CCc1ccccc1NC(=O)CCOc1ccccc1`, the max response is 0.846%.

As for `O=c1c([N+](=O)[O-])cccn1Cc1ccc(F)cc1Cl`, the max response was -5.4%.

`O=C(COc1ccc([N+](=O)[O-])cc1)Nc1ccc(N2CCCC2)cc1`: the max response was -1.27%.

As to `CCOc1ccc(Br)cc1S(=O)(=O)Nc1ccc(C(=O)OC(C)C(=O)N(C)c2ccccc2)cc1` (stereo not given), the max response was 0.522%.

Consider `O=C(NCCc1ccc(Cl)cc1)c1cccc(N2CCCC2=O)c1`, for which the max response is 21.3% (active).

Take `Cn1c(/C(C#N)=C2/CCCCCN2)nc2ccccc21`: the max response is 9.03%.

In the case of `O=C(Nc1ccccc1Cl)c1ccc2nsnc2c1`, the max response was 30.7% (active).

With `COc1cccc(NS(=O)(=O)c2ccc(-c3coc(C)n3)cc2)c1`, the max response is 15.9%.

As for `COc1cc(SC#N)ccc1N=Cc1c(C)[nH]n(-c2ccc(C)cc2)c1=O`, the max response is -1.77%.

Consider `O=C(NCCCn1ccnc1)C1CCCN(S(=O)(=O)c2cc(Cl)ccc2Cl)C1` (stereo not given), for which the max response is -4.82%.

As to `COc1ccc(C)cc1NC(=O)NCc1ccccn1`, the max response was -3.22%.

For `CCOc1cccc(/C=N/N2C(=O)CSC2=S)c1O`, the max response is 13.3% (active).

In the case of `CC1C(=O)N(Cc2ccccc2)c2ccccc2N1C(=O)c1ccccc1` (stereo not given), the max response was 5.44%.
